Results on 48 molecules are retold here after publication PMC4552634, “A New Set of Chemical Starting Points with Plasmodium falciparum Transmission-Blocking Potential for Antimalarial Drug Discovery” (PLoS ONE, 2015).

Out of some 13,000 compounds screened, about 3,200 (25%) showed an effect of 50% or more. Some of the results follow.

This assay has as its system P. falciparum stage V gametocytes. Also noted: BacTiter-Glo ATP luminescence viability of purified stage V gametocytes in 384-well plates, per cent inhibition versus DMSO. Conditions: 48 h, 5 µM; inhibitor.
The term % Inhibition denotes the change of the read-out against control, counted positive when it falls. With `COc1ccc(CCNCC(O)COc2nccc3c(S(=O)(=O)N4CCCNCC4)cccc23)cc1OC` (stereo not drawn) [TCMDC-132101], the “% Inhibition” value is on record as 25.52%. On to `CC(=O)Nc1nc(C(=O)Nc2cccc(-c3ccc(-c4nc5cccc(C)c5[nH]4)s3)c2)cs1` [TCMDC-137132], for which the “% Inhibition” value was -23.79%. The value for `COC(=O)c1cccc(CNCc2cccc(-c3cccc(-c4nc5cc(C(F)(F)F)ccc5[nH]4)c3)c2)c1.O=C(O)C(F)(F)F` [TCMDC-132949] was 2.495%.

Regarding `CCc1cccc(OCC2CCCN(c3ccc(C(=O)NC4CC4)cn3)C2)c1` (stereo not drawn) [TCMDC-134039], the “% Inhibition” value is listed as 7.857%.

Turning to `COc1ccc(-c2cccc(CNCc3ccc(F)cc3)c2)cc1S(=O)(=O)NCCN1CCCC1` [TCMDC-132408], the “% Inhibition” value is given as 73.1%. With `NC(=O)NC(=O)C=Cc1ccco1` [TCMDC-131644], the “% Inhibition” value is -0.9845%. With `COC(=O)c1ccc(OCC(O)CO)cc1O` (stereo not drawn) [TCMDC-123463], the “% Inhibition” value is 4.056%. Turning to `COc1ccc(OC)c(C(O)CNC(C)C)c1` (stereo not drawn) [TCMDC-124281], the “% Inhibition” value was 22.77%. As for `Cc1cccc2nc(-c3cccc(-c4cccc(CNCCN5CCNCC5)c4)c3)[nH]c12` [TCMDC-132873], the figure is 108%; as for `COc1cccc(CC(=O)NC2CCN(c3ccnc4cc(Cl)ccc34)C2)c1` (stereo not drawn) [TCMDC-133664], 6.238%; as for `Fc1ccc2nc(-c3cccc(-c4cccc(CN5CCN(c6ccncc6)CC5)c4)c3)[nH]c2c1` [TCMDC-132922], 104.6%. With `COc1ccc2nccc([C@@H](O)CN3CCC(NCc4nc5ccccc5s4)CC3)c2c1` [TCMDC-140790], the “% Inhibition” value is recorded as -20.83%. For the molecule `Cc1[nH]c2ccc(O)cc2c1C1CCN(CC2CCN(C(=O)/C=C/c3ccc(Cl)c(Cl)c3)CC2)CC1` [TCMDC-140219], the “% Inhibition” value was 39.96%. Consider `COc1cccc(-c2csc(C(=O)NC3CCCCN(Cc4ccc(C(C)(C)C)cc4)C3)c2)c1` (stereo not drawn) [TCMDC-134469], for which the “% Inhibition” value is -86.38%. Regarding `Cc1c(-c2ccc(C(=O)NC3CC(C)(C)NC(C)(C)C3)cc2)[nH]c2cc(Cl)c(Cl)cc12` [TCMDC-140975], the “% Inhibition” value was found to be 52.66%.

For `NCC1CCCN1Cc1ccc(-c2cccc(-c3nc4ccc(C(F)(F)F)cc4[nH]3)c2)cc1` (stereo not drawn) [TCMDC-132990], the “% Inhibition” value stood at 70.04%. As for `COc1cc(F)c2ncc(Cl)c([C@H](O)CN3CCC(NCc4cc5c(cn4)OCCO5)CC3)c2c1` [TCMDC-135474], the figure is 10.97%. `O=C(Nc1ccc(Oc2ccccc2)cc1)N(Cc1ccc(-c2ccc(CN3CCNCC3)cc2)cc1)C1CCN(Cc2ccccc2)CC1` [TCMDC-139653]: the “% Inhibition” value worked out at 106.3%. As for `O=c1[nH]c(=O)n2c(nc3ccccc32)[nH]1` [TCMDC-131695], the figure is 19.78%.

Regarding `Cc1ccccc1NC(=S)NC1CCN(CCCCCNC(=O)/C=C/c2ccc(Cl)c(Cl)c2)CC1` [TCMDC-135897], the “% Inhibition” value came out at 97.66%. As for `NC(N)=NN=Cc1c2ccc(Cl)cc2c(Cl)c2ccc(Cl)cc12` [TCMDC-137884], the figure is 111.2%; as for `C=CCc1cc(Br)ccc1OCCCON1C(N)=NC(N)=NC1(C)C` [TCMDC-131341], 13.45%; as for `O=C(Nc1cccc(OC2CCN(Cc3ccsc3)CC2)c1)c1ccc(C(F)(F)F)cc1` [TCMDC-133737], -11.34%. `c1ccc2c(NCCCCCCCNc3ccnc4ccccc34)ccnc2c1` [TCMDC-137897]: the “% Inhibition” value worked out at 122.9%. Regarding `O=C(NCCCCCN1CCC(c2c[nH]c3ccccc23)CC1)Nc1cccc(Cl)c1` [TCMDC-139167], the “% Inhibition” value turned out to be 82.38%. As for `CSc1nc2nc(C)c(Cc3cccc(F)c3)c(C)n2n1` [TCMDC-123765], the figure is 1.864%; as for `O=[N+]([O-])c1ccc(Nc2nc(NCc3ccccc3)nc(N/N=C/c3ccccc3[N+](=O)[O-])n2)cc1` [TCMDC-124208], 9.563%; as for `O=C(Cc1n[nH]c(=O)c2ccccc12)Nc1cccc(C(=O)Nc2cccc(C(F)(F)F)c2)c1` [TCMDC-125260], 48.65%. The value for `CC(=O)c1ccc(NC(=O)Nc2ccc3nccc(N4CCN(C)CC4)c3c2)cc1` [TCMDC-139331] was -18.7%; that for `COc1ccc(NC(=O)c2ccc(-c3nc(-c4cccc(C(F)(F)F)c4)cs3)cc2)cc1N1CCN(C)CC1` [TCMDC-138686] was 5.66%; that for `O=C(Nc1cccc([N+](=O)[O-])c1)Nc1ccc(Cl)c(C(F)(F)F)c1` [TCMDC-123511] was -89.27%. The value for `Cc1cccc2nc(-c3ccc(-c4cccc(CN5CC(C)OC(C)C5)c4)s3)[nH]c12.O=C(O)C(F)(F)F` (stereo not drawn) [TCMDC-133832] was -9.101%; that for `O=C(Cc1cccc(OCCCN(Cc2cccc(C(F)(F)F)c2Cl)CC(c2ccccc2)c2ccccc2)c1)NCc1ccco1` [TCMDC-141563] was 90.42%. As for `CC1(C)CC2CC(C)(CN2C(=O)c2cc(C(C)(C)C)nn2Cc2ccccc2)C1` (stereo not drawn) [TCMDC-133777], the “% Inhibition” value was -28.49%. The value for `CCCCCCNC[C@@H](O)[C@H](Cc1ccccc1)NC(=O)c1cc(NCC)cc(N2CCCCS2(=O)=O)c1` [TCMDC-135218] was 27.85%; that for `CCCC(=O)c1cnc2c(I)cccc2c1Nc1ccccc1C` [TCMDC-138960] was -3.378%; that for `O=C(Nc1cccc(-c2ccc(-c3nc4ccccc4[nH]3)cc2)c1)c1csnn1` [TCMDC-136901] was -10.17%. The value for `NC(N)=NC(=O)Nc1cc(Br)c(Br)c(Br)c1` [TCMDC-137506] was -8.388%; that for `Cc1[nH]c(C)c(-c2ccc(Br)cc2)c(=O)c1Cl` [TCMDC-135043] was 62.53%.

For the molecule `COc1c(C2CCN(CCCCNC(=O)c3ccc(-c4ccc(C#N)cc4)nc3)CC2)ccc2c1CCCC2` [TCMDC-134688], the “% Inhibition” value was found to be -0.6168%. The value for `Cc1cccc2[nH]c(-c3ccc(-c4ccc(NC(=O)NCc5ccc(F)cc5)cc4)cc3)nc12` [TCMDC-133302] was 17.3%; that for `N#Cc1ccc(CCNc2nccc(-c3cccc(CN4CCNCC4)c3)n2)cc1` [TCMDC-134845] was 38.8%. For `COc1ccc(CNc2nc(NCc3ccccc3)c3cc(OC)c(OC)cc3n2)cc1OC` [TCMDC-131893], the “% Inhibition” value is 102.4%. As to `NC1=NC(c2ccccc2)(c2ccccc2)C(=O)N1C1CCCCC1` [TCMDC-136761], the “% Inhibition” value was -44.85%. The value for `Cn1ncc2c3c(CCN4CCC(NCc5cc6c(cn5)OCCO6)CC4)c(Cl)cnc3ccc21` [TCMDC-136008] was 9.388%; that for `COCCNCc1ccc(-c2ccc(CN(C(=O)NC3CCCCC3)C3CCN(Cc4ccccc4)CC3)cc2)cc1` [TCMDC-140637] was 95.07%; that for `CCNc1cc(C(=O)N[C@@H](Cc2ccccc2)[C@H](O)CN[C@@H]2CCc3ccccc32)cc(N2CCCCS2(=O)=O)c1` [TCMDC-134706] was 14.74%. The value for `COC(=O)c1ccc(NC(=O)Nc2cccc(CCNCc3ccccc3)c2)cc1` [TCMDC-141910] was 76.66%.
